# Results reported in ChEMBL document CHEMBL3988442, “University of Dundee, Small-Polar-MMV Screening Library” (2021).
# Target: T1, Methionyl-tRNA synthetase, putative (Leishmania donovani (strain BPK282A1)) (UniProt E9BF75)
# T1 sequence (whole entry): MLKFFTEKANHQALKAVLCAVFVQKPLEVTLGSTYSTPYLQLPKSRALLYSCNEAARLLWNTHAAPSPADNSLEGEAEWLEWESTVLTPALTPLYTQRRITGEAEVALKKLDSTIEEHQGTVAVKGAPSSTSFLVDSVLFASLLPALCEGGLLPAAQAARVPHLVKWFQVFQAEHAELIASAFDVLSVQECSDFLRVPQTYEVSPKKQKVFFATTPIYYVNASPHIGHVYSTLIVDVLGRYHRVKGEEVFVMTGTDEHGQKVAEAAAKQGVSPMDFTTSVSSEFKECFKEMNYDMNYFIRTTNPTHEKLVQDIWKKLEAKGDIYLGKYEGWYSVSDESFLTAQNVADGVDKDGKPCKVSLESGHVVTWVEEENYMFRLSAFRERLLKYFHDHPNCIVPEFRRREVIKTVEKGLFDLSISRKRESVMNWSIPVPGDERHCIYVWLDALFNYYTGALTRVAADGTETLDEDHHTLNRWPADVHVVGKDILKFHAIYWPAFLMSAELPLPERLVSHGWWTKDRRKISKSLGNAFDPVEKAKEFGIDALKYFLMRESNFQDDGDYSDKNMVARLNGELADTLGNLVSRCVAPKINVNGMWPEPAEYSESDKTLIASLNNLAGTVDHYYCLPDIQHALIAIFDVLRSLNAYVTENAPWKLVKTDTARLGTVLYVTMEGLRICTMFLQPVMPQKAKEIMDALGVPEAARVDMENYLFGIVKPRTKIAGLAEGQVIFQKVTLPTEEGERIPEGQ
# Assay: Leishmania donovani Methionine tRNA synthetase (LdMetRS):v7. Dose response assay
# Type: functional
# Set-up: conc 80 nM, time 150 minutes
smiles,measurement,setting,value
Cn1ncc2c(NCCO)nc(NCc3cccnc3)nc21,PXC50,MAX_EFFECT 7.969639469,< 4
same,PXC50,MAX_EFFECT 8.113207547,< 4
same,PXC50,MAX_EFFECT 12.78538813,< 4
Cc1cnn(CC2CCCN2Cc2nc(C)c3ccccc3n2)c1 (configuration not stated),PXC50,"BOTTOM 4.743177934, HILLSLOPE 1.089829687, MAX_EFFECT 75.04332756, TOP 100.0",4.32
same,PXC50,"BOTTOM 12.95021696, HILLSLOPE 2.00591159, MAX_EFFECT 86.80555556, TOP 100.0",4.37
same,PXC50,"BOTTOM -2.883731045, HILLSLOPE 1.436435191, MAX_EFFECT 78.52348993, TOP 84.80947153",4.63
Cn1ncc2c(NCCO)nc(Nc3cccc(O)c3)nc21,PXC50,MAX_EFFECT 5.386416862,< 4
same,PXC50,MAX_EFFECT 6.072106262,< 4
same,PXC50,MAX_EFFECT 8.167770419,< 4
Cc1cc(C)n(-c2nc(N3CCCC(O)C3)c3c4c(sc3n2)CCCC4)n1 (configuration not stated),PXC50,MAX_EFFECT 1.492537313,< 4
same,PXC50,MAX_EFFECT 6.004140787,< 4
same,PXC50,MAX_EFFECT 6.832298137,< 4
same,PXC50,MAX_EFFECT 7.036247335,< 4
Cn1ncc2c(NCCO)nc(NCc3cccc(F)c3)nc21,PXC50,MAX_EFFECT 8.142493639,< 4
same,PXC50,MAX_EFFECT 8.301886792,< 4
same,PXC50,MAX_EFFECT 9.649122807,< 4
Cn1ncc2c(NCC3CC3)nc(Nc3ccc(F)c(F)c3)nc21,PXC50,"BOTTOM 0.0, HILLSLOPE 1.193695984, MAX_EFFECT 69.21119593, TOP 72.54722957",5.02
same,PXC50,"BOTTOM -3.303876123, HILLSLOPE 0.978123659, MAX_EFFECT 83.23699422, TOP 90.5971187",5.12
same,PXC50,"BOTTOM -7.642255371, HILLSLOPE 0.84165704, MAX_EFFECT 66.22807018, TOP 86.93864885",4.93
OCCNc1nc(Nc2cccc(F)c2)nc2ccsc12,PXC50,"BOTTOM 3.044431964, HILLSLOPE 0.890140098, MAX_EFFECT 69.62809917, TOP 98.77893837",4.42
same,PXC50,"BOTTOM -0.299639933, HILLSLOPE 0.74457476, MAX_EFFECT 65.18375242, TOP 100.0",4.37
same,PXC50,"BOTTOM -0.909696564, HILLSLOPE 1.048927528, MAX_EFFECT 68.28193833, TOP 78.21382142",4.73
Nc1cc2c(nn1)CCN(C(=O)c1csc(-c3cccs3)n1)C2,PXC50,MAX_EFFECT 19.04761905,< 4
same,PXC50,MAX_EFFECT 19.56521739,< 4
same,PXC50,MAX_EFFECT 20.14010508,< 4
CC(C)Nc1nc(Nc2ccc(F)c(F)c2)nc2c1cnn2C,PXC50,"BOTTOM 6.912856457, HILLSLOPE 1.265127605, MAX_EFFECT 60.96491228, TOP 58.85327881",5.32
same,PXC50,"BOTTOM 8.026516696, HILLSLOPE 1.466204418, MAX_EFFECT 55.47073791, TOP 58.34935066",5.27
same,PXC50,"BOTTOM 8.495247693, HILLSLOPE 1.610767227, MAX_EFFECT 62.64150943, TOP 64.37148882",5.22
COCCNc1nc(Nc2ccc(F)c(F)c2)nc2c1cnn2C,PXC50,"BOTTOM 0.0, HILLSLOPE 0.788642153, MAX_EFFECT 89.69957082, TOP 101.1762058",5.15
same,PXC50,"BOTTOM 0.0, HILLSLOPE 0.880096509, MAX_EFFECT 92.63657957, TOP 99.00872691",5.23
same,PXC50,"BOTTOM -0.84748474, HILLSLOPE 0.841528212, MAX_EFFECT 93.81044487, TOP 101.2621412",5.29
CC(C)C[C@H](N)COc1cccc(F)c1Oc1cccc(Cl)c1,PXC50,"BOTTOM 6.91310013, HILLSLOPE 1.495350679, MAX_EFFECT 83.36221837, TOP 100.0",4.36
same,PXC50,"BOTTOM 8.664927698, HILLSLOPE 1.748800753, MAX_EFFECT 77.85234899, TOP 95.40759793",4.33
same,PXC50,"BOTTOM 9.147353303, HILLSLOPE 1.551603339, MAX_EFFECT 81.25, TOP 100.0",4.34
same,PXC50,"BOTTOM -0.863158235, HILLSLOPE 2.70922767, MAX_EFFECT 71.29186603, TOP 83.59060963",4.29
same,PXC50,"BOTTOM -4.44021311, HILLSLOPE 1.559741226, MAX_EFFECT 77.3512476, TOP 100.0",4.35
CN(c1cccc(F)c1)c1nc(NCCO)c2cnn(C)c2n1,PXC50,MAX_EFFECT 8.142493639,< 4
same,PXC50,MAX_EFFECT 9.649122807,< 4
same,PXC50,MAX_EFFECT 12.83018868,< 4
NC1CCOc2c(Cl)cc(Cl)cc21 (configuration not stated),PXC50,MAX_EFFECT 4.805491991,< 2.7
same,PXC50,MAX_EFFECT 6.273764259,< 3
same,PXC50,MAX_EFFECT 11.76470588,< 2.7
same,PXC50,MAX_EFFECT 23.54211663,< 3
NC(=O)c1cc(Nc2ncccc2S(N)(=O)=O)cc(C(F)(F)F)c1,PXC50,MAX_EFFECT 8.583690987,< 4
same,PXC50,MAX_EFFECT 8.863198459,< 4
same,PXC50,MAX_EFFECT 9.501187648,< 4
NS(=O)(=O)c1cccc(Nc2ncccc2S(N)(=O)=O)c1,PXC50,MAX_EFFECT 9.108159393,< 4
same,PXC50,MAX_EFFECT 16.73553719,< 4
same,PXC50,MAX_EFFECT 21.14537445,< 4
Cc1cc(NCCO)nc(Nc2ccc(F)c(F)c2)n1,PXC50,"BOTTOM 2.753913498, HILLSLOPE 0.759187316, MAX_EFFECT 87.41092637, TOP 100.0",4.84
same,PXC50,"BOTTOM 8.051339334, HILLSLOPE 0.840494555, MAX_EFFECT 84.97854077, TOP 109.6160526",4.62
same,PXC50,"BOTTOM -3.669323527, HILLSLOPE 0.810726137, MAX_EFFECT 81.68224299, TOP 99.92002792",4.84
